# According to PubChem BioAssay (Tox21):
# Several values for one entry are separate records, joined by “and”; a condition that tells them apart may be missing. Equal values may be shown once. Records with an inconclusive call do not appear. A call without a number means that no potency is given here. The source holds several records for some structures; these can differ, active in one and inactive in another. Activity calls are given as the source filed them. Unless noted, the call rests on the fitted dose curve; in most records, active means well fitted curve in the direction sought with a large enough effect in the repeat runs; inconclusive means weak or mixed curves; inactive means no such curve, though single readings can be large; an effect the other way counts as inactive or inconclusive.
# How the values were obtained:
# [1] = qHTS assay to identify small molecule agonists of the peroxisome proliferator-activated receptor delta (PPARd) signaling pathway - cell viability counter screen (AID 743211); further: nearly all actives have a fitted effect of over 55% in size; further: potency means the concentration at half of the fitted maximal effect
# Outline: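 Luminescent ATP viability assay (CellTiter-Glo, 30 min RT) in UAS-bla HEK293H cells carrying the PPAR delta reporter construct, 3000 cells/well, after a 17 h compound treatment at 37 C.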
# [2] = qHTS assay to identify small molecule antagonists of the peroxisome proliferator-activated receptor delta (PPARd) signaling pathway - cell viability counter screen (AID 743213); further: nearly all actives have a fitted effect of over 50% in size; further: potency means the concentration at half of the fitted maximal effect
# Outline: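 PPARd-bla HEK293H cells were treated with compounds plus agonist L165041 (300 nM final) for 17 h at 37 C. Viability was then read in the same wells by CellTiter-Glo luminescence after 30 min at room temperature.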
# [3] = qHTS assay to identify small molecule agonists of the farnesoid-X-receptor (FXR) signaling pathway - cell viability counter screen (AID 743218); further: nearly all actives have a fitted effect of over 45% in size; further: potency means the concentration at half of the fitted maximal effect
# Outline: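 Cells were seeded, left 5 h at 37 C and 5% CO2, then dosed with compound in DMSO for 16 h. After the beta-lactamase FRET read, CellTiter-Glo was added and luminescence measured 30 min later.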
# [4] = qHTS assay to identify small molecule antagonists of the farnesoid-X-receptor (FXR) signaling pathway - cell viability counter screen (AID 743221; active means well fitted cell-killing curve with a large enough effect in the repeat runs, not every such curve was filed as active; further: nearly all actives have a fitted effect of over 50% in size; further: potency means the concentration at half of the fitted maximal effect)
# Outline: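 In GeneBLAzer FXR-UAS-bla HEK 293T cells stimulated with 50 uM chenodeoxycholic acid (final), compounds acted for 16 h at 37 C. Viability was assessed afterwards by CellTiter-Glo luminescence.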
# [5] = target: Vitamin D3 receptor (Homo sapiens) (UniProt P11473); experiment: qHTS assay to identify small molecule agonists of the vitamin D receptor (VDR) signaling pathway (AID 743222; calls by dose curve)
# Outline: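 Cells carrying a VDR-driven beta-lactamase reporter are seeded at 2,000 per well and rested 4 h. Compounds in DMSO are added for 16 h at 37C, and FRET substrate fluorescence is measured after 2 h at room temperature.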
# [6] = target: Vitamin D3 receptor (Homo sapiens) (UniProt P11473); experiment: qHTS assay to identify small molecule antagonists of the vitamin D receptor (VDR) signaling pathway (AID 743223; active means well fitted inhibition curve with a large enough effect in the signal ratio in the repeat runs, not every such curve was filed as active; the % refers to the signal ratio; further: potency means the concentration at half of the fitted maximal effect)
# Outline: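 Agonist 1alpha,25-dihydroxyvitamin D3 (3 nM in well) was added with each compound to VDR-bla cells preincubated 4 h. Cells stood 16 h at 37C, then FRET substrate 2 h at room temperature; fluorescence intensity recorded.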
# [7] = target: Bile acid receptor (Homo sapiens) (UniProt Q96RI1); experiment: qHTS assay to identify small molecule antagonists of the farnesoid-X-receptor (FXR) signaling pathway (AID 743217; active means well fitted inhibition curve with a large enough effect in the signal ratio in the repeat runs, not every such curve was filed as active; the % refers to the signal ratio)
# Outline: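 Cells carrying a UAS-driven beta-lactamase reporter (GeneBLAzer FXR-UAS-bla HEK 293T) were plated and rested 5 h at 37 °C. Compounds in DMSO were added alongside chenodeoxycholic acid agonist at 50 uM final and left 16 h at 37 °C before FRET substrate readout.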
# [8] = target: Bile acid receptor (Homo sapiens) (UniProt Q96RI1); experiment: qHTS assay to identify small molecule agonists of the farnesoid-X-receptor (FXR) signaling pathway (AID 743220; active means well fitted activation curve with a large enough effect in the signal ratio in the repeat runs, not every such curve was filed as active; the % refers to the signal ratio)
# Outline: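 FXR-UAS-bla HEK 293T cells carrying a UAS-driven beta-lactamase reporter were plated for 5 h at 37C/5% CO2, then exposed to DMSO-dissolved Tox21 10K compounds for 16 h at 37C. A LiveBLAzer B/G FRET substrate was loaded for 2 h at room temperature before fluorescence reading.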
# Sequence of Vitamin D3 receptor (Homo sapiens) (P11473 whole entry, looked up): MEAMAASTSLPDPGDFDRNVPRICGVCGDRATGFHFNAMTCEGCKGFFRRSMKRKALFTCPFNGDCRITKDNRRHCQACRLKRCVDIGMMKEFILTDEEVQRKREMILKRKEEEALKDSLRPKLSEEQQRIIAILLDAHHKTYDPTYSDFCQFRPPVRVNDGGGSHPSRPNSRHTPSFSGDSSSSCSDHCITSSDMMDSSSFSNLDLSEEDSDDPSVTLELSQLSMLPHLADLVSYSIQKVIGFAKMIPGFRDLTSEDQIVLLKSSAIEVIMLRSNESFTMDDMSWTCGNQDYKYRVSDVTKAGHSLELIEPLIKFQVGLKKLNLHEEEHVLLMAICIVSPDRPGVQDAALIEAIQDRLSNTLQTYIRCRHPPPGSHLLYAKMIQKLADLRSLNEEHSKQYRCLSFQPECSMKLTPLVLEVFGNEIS
# Sequence of Bile acid receptor (Homo sapiens) (Q96RI1 whole entry, looked up): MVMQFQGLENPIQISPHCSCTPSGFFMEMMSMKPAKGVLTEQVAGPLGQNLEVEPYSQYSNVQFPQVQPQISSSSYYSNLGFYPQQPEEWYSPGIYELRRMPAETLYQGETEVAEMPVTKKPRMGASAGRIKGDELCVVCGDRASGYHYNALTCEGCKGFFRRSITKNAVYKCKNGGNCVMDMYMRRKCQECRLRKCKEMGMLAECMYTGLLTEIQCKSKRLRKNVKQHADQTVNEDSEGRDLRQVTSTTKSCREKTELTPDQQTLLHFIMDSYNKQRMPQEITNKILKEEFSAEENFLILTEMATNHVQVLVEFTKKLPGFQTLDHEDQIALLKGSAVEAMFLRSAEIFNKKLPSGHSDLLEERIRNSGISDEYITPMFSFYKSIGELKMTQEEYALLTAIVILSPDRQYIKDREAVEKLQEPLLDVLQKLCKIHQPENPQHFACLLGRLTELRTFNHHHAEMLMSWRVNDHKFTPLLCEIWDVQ
SMILES,Potency [1],Potency [2],Potency [3],Potency [4],outcome [5],Potency [6],Potency [7],Potency [8]
C[N+](C)(C)C,inactive,inactive,inactive,inactive,inactive,inactive,–,–
CCC(=O)Nc1ccc(Cl)c(Cl)c1,inactive,inactive,inactive,inactive,inactive,inactive,–,–
CCC1(c2ccc(N)cc2)CCC(=O)NC1=O (stereo not drawn),inactive,inactive,inactive,inactive,inactive,inactive,inactive,inactive
COc1ccc(C=O)cc1OC,inactive,inactive,inactive,inactive,–,–,–,–
COP(=S)(OC)Oc1ccc(S(=O)(=O)N(C)C)cc1,inactive,inactive,inactive,inactive,inactive,inactive,–,–
CN(C)c1ccccc1,inactive,inactive,inactive,inactive,inactive,inactive,inactive,inactive
COc1ccc(CO)cc1,inactive,inactive,inactive,inactive,inactive,inactive,inactive,inactive
C=CC(Cl)CCl (stereo not drawn),inactive,inactive,inactive,inactive,inactive,inactive,inactive,inactive
CCOP(=O)(O)OCC (tested in a mixture with another compound),inactive and 21.7 µM (active),inactive and 19.3 µM (active),inactive and 43.3 µM (active),inactive and 48.6 µM (active),–,–,–,–
NC(=O)CN1CCCC1=O,inactive,inactive,inactive,inactive,inactive,inactive,–,–
CCC[CH2][Sn]([Cl])([CH2]CCC)[CH2]CCC,551 nM (active) and 1.23 µM (active),778 nM (active) and 1.95 µM (active),873 nM (active) and 1.23 µM (active),1.95 µM (active) and 2.45 µM (active),–,–,–,–
CC(C)(c1ccccc1)c1ccc(O)c(C(C)(C)c2ccccc2)c1,21.7 µM (active) and 19.5 µM (active),34.3 µM (active) and 43.6 µM (active),54.9 µM (active),–,–,43.6 µM (active),–,–
O=[N+]([O-])c1ccc(Cl)c([N+](=O)[O-])c1,19.8 µM (active) and 19.5 µM (active),24.9 µM (active) and 19.5 µM (active),54.9 µM (active),–,–,22.2 µM (active) and 21.9 µM (active),–,–
Cc1ccc(N=CN(C)C=Nc2ccc(C)cc2C)c(C)c1,49.2 µM (active) and 48.9 µM (active) and inactive,24.5 µM (active),inactive,inactive,inactive,–,–,–
CCOP(=S)(OCC)SCn1c(=O)oc2cc(Cl)ccc21,inactive,inactive,–,inactive,inactive,inactive,inactive,inactive
N#Cc1c(Cl)c(Cl)c(Cl)c(C#N)c1Cl,6.79 µM (active) and 6.92 µM (active),15.2 µM (active) and 5.49 µM (active),21.5 µM (active) and 15.5 µM (active),24.1 µM (active) and 21.9 µM (active),inactive,–,–,–
Nc1ccc2ccccc2c1,inactive,inactive,inactive,inactive,inactive,inactive,–,–
O=[N+]([O-])c1ccc(Nc2ccccc2)cc1,inactive and 49 µM (active),inactive,–,inactive,inactive,–,–,–
